Data from ChEMBL document CHEMBL3433997, “St. Jude Leishmania screening dataset” (2016).
Values joined by “and” are separate entries in the source; they are usually repeats but may differ in a detail not shown here. Identical values can stand only once.

Assays:
Format in all cases: functional
[1] = biological target: Solute carrier family 2, facilitated glucose transporter member 1 (Homo sapiens) (UniProt P11166); assay: ST_JUDE_LEISH: Cytotoxicity at 2uM final concentration against transgenic Leishmania Mexicana promastigotes LmGLUT1 that are glucose transport deficient and complemented with the human glucose transporter GLUT1. Activity is measured by DNA content using SYBR green in vitro
[2] = biological target: Hexose transporter 1 (Plasmodium falciparum) (UniProt O97467); assay: ST_JUDE_LEISH: Cytotoxicity at 2uM final concentration against transgenic Leishmania Mexicana promastigotes LmPfHT that are glucose transport deficient and complemented with the Plasmodium falciparum hexose transporter. Activity is measured by DNA content using SYBR green in vitro
[3] = biological target: Glucose transporter (Leishmania mexicana) (UniProt O61059); assay: ST_JUDE_LEISH: Cytotoxicity at 2uM final concentration against transgenic Leishmania Mexicana promastigotes LmGT2 that are glucose transport deficient and complemented with the L. Mexicana glucose transporter 2. Activity is measured by DNA content using SYBR green in vitro

Chain of Solute carrier family 2, facilitated glucose transporter member 1 (Homo sapiens) (P11166 whole entry): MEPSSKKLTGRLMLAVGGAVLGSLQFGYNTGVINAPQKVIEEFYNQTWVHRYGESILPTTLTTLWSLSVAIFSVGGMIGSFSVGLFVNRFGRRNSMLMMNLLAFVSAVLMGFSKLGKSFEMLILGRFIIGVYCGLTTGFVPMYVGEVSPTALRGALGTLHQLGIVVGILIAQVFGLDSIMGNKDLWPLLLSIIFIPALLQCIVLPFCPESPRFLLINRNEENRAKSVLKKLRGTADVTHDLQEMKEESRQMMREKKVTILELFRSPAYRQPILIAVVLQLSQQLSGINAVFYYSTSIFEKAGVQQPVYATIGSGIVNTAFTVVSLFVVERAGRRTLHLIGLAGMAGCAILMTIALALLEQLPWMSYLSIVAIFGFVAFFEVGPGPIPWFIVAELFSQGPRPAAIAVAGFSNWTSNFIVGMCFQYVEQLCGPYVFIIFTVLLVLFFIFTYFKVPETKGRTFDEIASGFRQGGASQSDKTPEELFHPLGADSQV

Row | SMILES | inhibition [1] | inhibition [2] | inhibition [3]
1 | O=C(NC1CCN(Cc2ccccc2)CC1)c1cccc(Nc2nc(-c3ccccc3)cs2)c1 | 9.1% | 8.88% | 2.09%
2 | c1cc(Cc2ccc(Nc3c4ccccc4nc4ccccc34)cc2)cc(Nc2c3ccccc3nc3ccccc23)c1 | 5.95% | 5.85% | 2.19%
3 | CCSc1nc2sc3c(c2c(=O)n1-c1ccccc1)CCN(C)C3 | 0.1% | 0.76% | -0.96%
4 | Fc1ccc2[nH]c(-c3ccc(-c4cccc(CN5CCN(CCN6CCOCC6)CC5)c4)cc3)nc2c1 | 4.48% | 3.16% | 1.99%
5 | CC1CN(c2cnn(C/C=C/c3ccc(NC(=O)c4ccc5nonc5c4)cc3)c(=O)c2Cl)CC(C)N1 (stereo not drawn) | 4.72% | 4.17% | 3.26%
6 | O=C(Nc1ccc(OC(F)(F)F)cc1)NC1CCN(c2ccnc3ccccc23)C1 (stereo not drawn) | 3.08% | 2.41% | 3.12%
7 | CCc1ccccc1N1CCN(CCCC(=O)c2ccc(NC(=O)c3cc(Cl)cc(Cl)c3)cc2)CC1 | 3.17% | 4.43% | 3.44%
8 | COc1cc(C)ccc1S(=O)(=O)N1CCCCC(c2ccc(C(F)(F)F)cc2)=N1 | 10.8% | 11.2% | 10.3%
9 | Cc1cc(=O)c(-c2ccc(Oc3cccc(C(F)(F)F)c3)cc2)c(C)[nH]1 | 0.14% and -4.84% | 2% and 2.11% | 1.32% and -2.73%
10 | COc1ccc(CNCc2cccc(-c3cccc(-c4nc5cccc(C)c5[nH]4)c3)c2)cc1 | 9.14% | 8.38% | 7.72%
11 | COc1cc(OC)cc(-c2nn(-c3ccc([N+](=O)[O-])cc3C#N)c(=S)n2CC2CCCO2)c1 (stereo not drawn) | 2.04% | 1.07% | -7.78%
12 | COc1ccc(Cl)cc1N1CCN(CCCNC(=O)c2ccc(-c3nc4cc5ccccc5cc4[nH]3)c(F)c2)CC1 | 1.51% | 3.41% | 1.26%
13 | O=C(Nc1ccc(Cl)cc1)Nc1cccc(-c2cccc(-c3nc4ccccc4[nH]3)c2)c1 | 1.17% | 0.33% | -0.65%
14 | O=C(Nc1cccc(C(F)(F)F)c1)c1cc([N+](=O)[O-])cc2cn[nH]c12 | 6.35% | 5.74% | 1.24%
15 | O=c1ccc(CNc2nc(NCCc3ccccc3)nc3ccc(Cl)cc23)c[nH]1 | 3.36% | 3.7% | 0.86%
16 | CC(=O)Nc1ncc(C(=O)Nc2cccc(-c3cccc(-c4nc5cccc(C)c5[nH]4)c3)c2)s1 | 3.02% | 2.86% | 2.45%

Row | SMILES | inhibition [1] | inhibition [2] | inhibition [3]
17 | C=CCCCNCC(NCCCNc1cc(=O)c2ccccc2[nH]1)c1cc(Br)cc(Br)c1 (stereo not drawn) | -2.22% | -0.98% | 0.77%
18 | Cc1nc(NCCc2c[nH]cn2)cc(NCc2ccccc2)n1 | 3.83% | 3.44% | 3.61%
19 | C=CCc1cc(C2CCN(CCCCNC(=O)c3ccc(-c4ccc(C#N)cc4)cc3)CC2)c(OCC(N)=O)c2c1CCCC2 | 0.81% | 2.67% | 3.22%
20 | Cc1cccc2nc(-c3ccc(-c4ccc(NC(=O)C(C)CN(C)C)cc4)s3)[nH]c12 (stereo not drawn) | 4.89% | 6.11% | 3.65%
21 | O=C(Nc1cc(F)cc(F)c1)N1CCOC(CCN2CCC3(CCc4ccccc43)CC2)(c2ccc(Cl)c(Cl)c2)C1 (stereo not drawn) | 3.28% | 3.01% | 1.78%
22 | CCCC(C)Nc1nc(C)cc(N[C@@H](CC(C)C)C(=O)NCc2ccc(C)cc2)n1 (stereo partly drawn) | 3.04% | 4.01% | 0.38%
23 | O=C(Nc1cccc(-c2nn3ncccc3c2-c2ccnc(Nc3cccnc3)n2)c1)c1c(F)cccc1F | 1.51% | 3.78% | 2.21%
24 | CC(C)(C)c1cc(C(=O)N2CCN(c3nccnc3C#N)CC2)n(Cc2ccccc2)n1 | 1.68% | 1.96% | 1.02%
25 | CN1CCC(Oc2ccc(CN3CC[C@H](NC(=O)c4ccc(Cl)c(Cl)c4)C3)cc2Cl)C1 (stereo partly drawn) | 15.3% | 16% | 3.89%
26 | Cc1cccc2nc(-c3cccc(-c4ccc(C(=O)NCc5ccccc5S(C)(=O)=O)cc4)c3)[nH]c12 | 4.92% | 3.13% | 2.53%
27 | CC(=O)N(C)C1CCN(Cc2ccc(-c3cccc(-c4nc5cc(F)ccc5[nH]4)c3)cc2)C1 (stereo not drawn) | 1.27% | -0.26% | 1.68%
28 | CNC(=O)C(C)N(c1ccc(Cl)cc1)c1nc(C(C)(C)C)cs1 (stereo not drawn) | -1.9% | -2.14% | 3.15%
29 | N#Cc1ccc2[nH]cc(CN3CCC4(CC3)CN(CCNCc3ccccc3)C(=O)CO4)c2c1 | 2.13% | -0.73% | 5.02%
30 | O=C(/C=C/c1ccc(Cl)c(Cl)c1)NCCCCCN1CCN(C(=O)Nc2ccc(C(F)(F)F)cc2)CC1 | 2% | 1.98% | 0.71%
31 | COc1ccccc1NC(=O)CSc1nc2cccnc2n1-c1ccccc1OC | 0.89% | 2.24% | 0.14%
